This is an account of results in PubChem BioAssay (NCATS).

Assay [1] is described as follows: qHTS profiling of the MIPE4 collection as inhibitors of Plasmodium falciparum (3D7) proliferation (AID 743344).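 Also: scaled between DMSO vehicle wells and 0.29 µM artemisinin as full inhibition.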 The following applies: P. falciparum 3D7 in erythrocytes, SYBR Green DNA fluorescence, 72 h; at 28.5 µM. An outline of the steps:
(§1)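 Erythrocytes infected with P. falciparum (0.3% parasitemia, 2.5% hematocrit) incubated with compounds 72 h at 37 C, 5% CO2. Lysis with saponin/Triton buffer containing SYBR Green I, overnight at room temperature in the dark; DNA fluorescence (485/535 nm) normalised to 0.29 uM artemisinin and DMSO.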

A short description of assay [2]: qHTS profiling of the MIPE4 collection as inhibitors of Plasmodium falciparum (DD2) proliferation (AID 743345). The note with it: P. falciparum Dd2 in erythrocytes, SYBR Green DNA, 72 h; at 28.5 µM unless noted. A digest of the protocol: as §1
A general note: In qHTS, concentration-response curves come from the screen itself.

A short description of assay [3]: qHTS profiling of the MIPE4 collection as inhibitors of Plasmodium falciparum (DD2) proliferation (Rep 2) (AID 743346). The following applies: P. falciparum Dd2 in erythrocytes, SYBR Green DNA, 72 h; at 28.5 µM. An outline of the steps: as §1
Assay [4] is described as follows: qHTS profiling of the MIPE4 collection as inhibitors of Plasmodium falciparum (HB3) proliferation (AID 743347).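 Also: plate controls were DMSO vehicle wells for no effect and artemisinin wells for full effect.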 The following applies: P. falciparum HB3 in erythrocytes, SYBR Green DNA, 72 h; at 28.5 µM. A digest of the protocol: as §1
A short description of assay [5]: High-throughput drug toxicity screening in the BPDCN cell line Gen2.2 (AID 1224824).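 Also: cells exposed to compounds for 48 h before reading.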 The following applies: Gen2.2 BPDCN cells; at 45.8 µM (top of the series). An outline of the steps: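 Seed 500 exponentially growing Gen2.2 cells/well; add compounds by pin tool; incubate 48 h, 37 °C, 5% CO2; add CellTiter-Glo, 15 min RT; read luminescence. % activity vs DMSO (100%) and bortezomib (0%).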

SMILES strings stand for the structures.

As to `CCCN1CCO[C@@H]2c3cc(O)ccc3OC[C@@H]21`, the parasite growth, % of DMSO control in assay [1] was 98.1%. Further, in assay [2], the parasite growth remaining, % of DMSO control (lower = more inhibition) turned out to be 99.7%. Besides, in assay [3], the parasite growth, % of control (lower = inhibition) amounted to 91%. Moreover, in assay [4], the growth, % of control is 77.3%. In addition, the cell viability, % of control (lower = more cytotoxic) in assay [5] came out at 209%.
For `COCC1(CO)C(=O)C2CCN1CC2` (stereo not given) the same measures were 94.3%, 85.2%, 42%, 87.2% and 4.6%.
The corresponding values for `Cc1ccccc1-n1c(Cn2ncc3c(N)ncnc32)nc2cccc(C)c2c1=O` are 48.8%, 94.1%, 37%, 53.3% and 28.1%.
The compound `COc1ccc2c(c1)[C@]13CCCCC1C(C2)N(C)CC3` (stereo not given in full) came in with a parasite growth, % of DMSO control in assay [1] of 92.5%. This compound also displayed a parasite growth remaining, % of DMSO control (lower = more inhibition) in assay [2] of 85.3%. In addition, the parasite growth, % of control (lower = inhibition) in assay [3] is 52.9%. This compound came in with a growth, % of control in assay [4] of 323%. The cell viability, % of control (lower = more cytotoxic) in assay [5] turned out to be 61.8%.
The corresponding values for `C[C@H]([C@H](O)CCC(C)(C)O)[C@H]1CC[C@@]2(O)C3=CC(=O)[C@@H]4C[C@@H](O)[C@@H](O)C[C@]4(C)[C@@H]3CC[C@]12C` are 93.7%, 99.4%, 93.3%, 59% and 127%.
The corresponding values for `CSCC[C@@H](NC(=O)[C@@H](Cc1ccccc1)NC(=O)CNC(=O)CNC(=O)[C@@H](N)Cc1ccc(O)cc1)C(=O)O` are 92.2%, 49.8%, 89.9%, 99.5% and 140%.
For `CN1CCN(c2ccc([N+](=O)[O-])c3no[n+]([O-])c23)CC1` the same measures were 77.4%, 95.3%, 86.4%, 99.7% and 4.61%.
In assay [1], `CCCCCC[C@H]1C(=O)O[C@H](C)[C@H](NC(=O)c2cccc(NC=O)c2O)C(=O)O[C@@H](C)[C@@H]1OC(=O)CC(C)C` gave a parasite growth, % of DMSO control of 12%. Further, in assay [2], the parasite growth remaining, % of DMSO control (lower = more inhibition) turned out to be 17.3%. Also, the parasite growth, % of control (lower = inhibition) in assay [3] was determined as 14.5%. In assay [4], this compound registered a growth, % of control of 26.2%. Moreover, the cell viability, % of control (lower = more cytotoxic) in assay [5] came out at 177%.
For `N=c1c2c(-c3ccccc3)c(-c3ccccc3)n(Cc3ccccc3)c2ncn1C1CCC(O)CC1` (stereo not given) the same measures were 10.7%, 9.02%, 12.7%, 9.68% and 130%.
In the case of `CCOC(=O)c1cncn1[C@H](C)c1ccccc1`, the parasite growth, % of DMSO control in assay [1] stood at 46.8%. This compound displayed a parasite growth remaining, % of DMSO control (lower = more inhibition) in assay [2] of 98%. In addition, the parasite growth, % of control (lower = inhibition) in assay [3] worked out at 70.6%. Besides, the growth, % of control in assay [4] stood at 67.6%. In assay [5], the cell viability, % of control (lower = more cytotoxic) is 124%.
With `O=[N+]([O-])c1ncc[nH]1`, in assay [1], the parasite growth, % of DMSO control came out at 89%. In assay [2], this compound yielded a parasite growth remaining, % of DMSO control (lower = more inhibition) of 99.8%. Besides, in assay [3], the parasite growth, % of control (lower = inhibition) was 101%. The compound further registered a growth, % of control in assay [4] of 81.7%. In addition, the cell viability, % of control (lower = more cytotoxic) in assay [5] is 102%.
For `COc1ccc2c(c1)CN(C)CC2c1ccc(Cl)c(Cl)c1` (stereo not given) the same measures were 12.3%, 40.2%, 15.9%, 9.4% and 41%.
For `C[C@]12CC[C@@H]3[C@@H](CCC4=CC(=O)CC[C@@H]43)[C@@H]1CC[C@@H]2OC(=O)CCc1ccccc1` the same measures were 65.4%, 83%, 56.3%, 90.8% and 119%.
